Data published in PubChem BioAssay AID686952 (The Scripps Research Institute Molecular Screening Center, 2013).
The whole screen tested about 3,200 compounds, of which about 2,600 (81%) were called active.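 How the source made its calls: active means activation above the all-compound mean plus 3 SD, ignoring values outside control-based bounds (cut at about 4.8% in these data); inactive means the rest.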 So high a share suggests a set chosen from earlier hits. The list is a sample of the results.

experiment: EDANS-DABCYL substrate optical interference, artefact control for kallikrein-7 zymogen activator project, biochemical, fluorescence intensity, high throughput (AID 686952); conditions: no enzyme, 4 h, at 7 µM, stronger effect = higher value, solvent 0%, active enzyme control 100%;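 further: value is the 4 h activation minus the activation read at time zero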

activation, inactive:
Cn1cccc1/C=N/NC(=O)CNc1cccc2ccccc12 1.38%
CCC(c1nnnn1Cc1ccco1)N(CCc1ccccc1)Cc1cc2ccc(OC)cc2[nH]c1=O (stereo not given) 1.63%
CCOC(=O)C1=C(O)/C(=C/c2ccc(OCC(=O)Nc3ccc(C)cc3)cc2)N=C1C 3.03%
COc1c(N2CCN(C(=S)Nc3ccccc3F)C(C)C2)c(F)cc2c(=O)c(C(=O)O)cn(C3CC3)c12 (stereo not given) -26%
O=C(/C=C/c1ccc2c(c1)OCCO2)c1ccc(O)cc1 3.03%
Cc1cc2c(nc1C)CCCN2C 2.55%
N#CC1=C(N)Oc2c(sc3ccccc23)C1c1ccco1 (stereo not given) -21.2%
NC(N)=Nc1nc(-c2ccccc2)c2cc(Cl)ccc2n1 -2.58%
CCN(CC(=O)Nc1c(F)cccc1F)C(=O)c1ccc(-c2ccc(C(C)=O)cc2)o1 -16.2%
CN(C)CCN1CCN(c2cc(-c3cccc(Cl)c3)nc3ccnn23)CC1 -1.14%
CCOc1ccccc1C1C(C(=O)OC)=CN(C)C=C1C(=O)OC -18%
CCCCN(C)CCCNC(=O)c1cc(-c2cccs2)nc2ccccc12 -40.9%
COc1cccc(NC(=O)CN(C)C(=O)/C=C/c2cc(OC)ccc2OC)c1 -114%
Cc1oc2nc(SCC(=O)Nc3ccc(S(N)(=O)=O)cc3)nc(NC(=O)c3ccccc3)c2c1C 3.36%
COCC(=O)Nc1nnc(COc2ccccc2)s1 1.67%

activation, active:
CN(C)C(=O)c1coc2nc3ccccc3nc12 110%
CC(=O)Nc1cc2ccc(OC(C)=O)cc2oc1=O 127%
COC(=O)c1c(C)c(C)nc(N)c1C#N 63.7%
CCC1=C(C(=O)OC)C(c2cc(OC)ccc2OC)C(C#N)=C(N)O1 (stereo not given) 32.6%
COc1cc(C(=O)N2C(=O)c3cccc(N)c3C2=O)cc(OC)c1OC 122%
Cc1cc(S(=O)(=O)c2cc3ccc(O)c(C)c3oc2=O)ccc1F 63.2%
CC(=O)Oc1ccc2c(C)c(CC(C)O)c(=O)oc2c1 (stereo not given) 80%
CN(C)CCCn1c(N)c(C#N)c2nc(C#N)c(C#N)nc21 46.2%
CC(C)(C)OC(=O)c1c(N)n(CCCN2CCCC2=O)c2nc3ccccc3nc12 80.7%
CCn1c(=N)c(C(=O)NCCCOC)cc2c(=O)n3cccc(C)c3nc21 74.4%
CCOCCCNC(=O)c1cc2c(=O)n3ccccc3nc2s1 68.6%
Cc1cc(C)c2nc3nc(C)cc(C)c3c(N)c2c1 70.4%
O=c1oc2c(CN3CCCCC3)c(O)ccc2c2c1CCCCC2 68.6%
CCCCN(CCCC)CC(O)Cn1c2ccccc2c(=O)c2ccccc21 (stereo not given) 16.2%
Cc1cccc(C)c1NC(=O)C(c1ccccc1)N1CC(=O)Nc2ccccc21 (stereo not given) 24.8%
COc1cccc2sc3cc(NCC[C@@H]4CCCN4C)ccc3c(=O)c12 38.3%
Cc1ccc(C2Nc3ccccc3C(=O)N2CCN2CCNC2=O)cc1 (stereo not given) 19.4%
CC(=O)NN1C(=O)c2ccccc2NC1c1ccccc1 (stereo not given) 35.4%
COc1ccc2nc(-c3ccccn3)ccc2c1 4.08%
COC(=O)C1=NN(c2ccccc2)C2C(=O)N(c3ccccc3OC)C(=O)C12 (stereo not given) 14.9%
CCN(CC)CCCNC(=O)c1cc2c(=O)[nH]c3ccc(C)cc3c2s1 12.5%
Cc1cc(C)c2c(n1)nn1c(-n3ccnc3)cc(C)nc21 44.4%
CCN1CCCC1CNC(=O)c1cc2cc(OC)c(OC)cc2[nH]1 (stereo not given) 22.6%
COC(=O)c1cc(N2CCNCC2)nc2ccccc12 33.6%
CN(C(=O)c1ccccn1)c1nnc(-c2ccccn2)s1 85.1%
CNC(=O)COC(=O)c1cc(-c2ccc(OC)cc2)nc2ccccc12 97.4%
CCOc1ccc(N2C(=O)CC(N(O)c3ccccc3)C2=O)cc1 (stereo not given) 188%
COC(=O)Cc1cc(=O)oc2c(C)c(O)ccc12 76.7%
O=C(NCCN1CCOCC1)c1cc(-c2cccs2)nc2ccccc12 31.9%
N#Cc1nc(-c2cccc3ccccc23)oc1N 76.5%
CCOC(=O)NN1C(=O)c2ccccc2NC1c1cccc(O)c1 (stereo not given) 20.4%
CC(OC(=O)c1ccccc1NCCO)C(=O)Nc1ccnn1C(C)C (stereo not given) 29.3%
CN(C(=O)c1cc2c(=O)n3ccccc3nc2s1)C1CCCCC1 23%
O=C(O)c1ccc2c(c1)C(=O)N(c1ccc(/C=C/C(=O)c3ccccc3)cc1)C2=O 722%
CCS(=O)(=O)Nc1cc(C(=O)OC)ccc1C(=O)OC 8.19%
CCCc1cc(=O)oc2c(C)c(O)c(CN3CCCCC3)cc12 68.1%
O=C(OC1CCOC1=O)c1ccc(-c2nc3ccccc3s2)s1 (stereo not given) 13.6%
CCN1CCN(C(=O)Cn2nc(C)n3c(cc4c(OC)cccc43)c2=O)CC1 29.8%
CCOc1ccc(-n2c(SCC(=O)Nc3cc(C)c(NC(=O)c4ccccc4)cc3OC)nnc2-c2cccs2)cc1 19.4%
CCCn1c(=NC(C)=O)c(C(=O)OCC)cc2c(=O)n3ccccc3nc21 32.4%
FC(F)(F)Oc1ccc(-c2cn3cccnc3n2)cc1 36.4%
COc1ccc(CCNC(=O)Nc2ccc3c(c2)c(=O)n(C)n3C)cc1OC 22.7%
COc1ccc(-c2cn3cccnc3n2)cc1 79.8%
CN(C)Cc1c(O)ccc2c(=O)c(-c3ccccc3Cl)coc12 83.7%
CCCCCC(=O)Nc1ccc(-c2cn3cccnc3n2)cc1 28.5%
COc1cccc(OCc2cc(/C=N/NC(=O)c3nc(Cl)c(Cl)c(N)c3Cl)ccc2OC)c1 59.5%
O=C(O)c1ccc2c3c(cccc13)C(=O)N(OS(=O)(=O)c1ccccc1)C2=O 103%
Cc1cc2cc3n(c2nn1)N=C(Cl)CC3 37.9%
CNc1cncc(-c2ccc(NS(C)(=O)=O)cc2)n1 46.5%
CC(=O)N1CCN(C(=O)c2cc(-c3ccc(C)o3)nc3ccccc23)CC1 66.4%
